Experimental data taken from PubChem BioAssay (NCI).
This is part of a sample that, as a whole, favours compounds with a hit. Of some 83,000 tested, about 20% had one in any assay.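 Each cell line was grown in a 96-well plate and treated with one concentration of compound for 48 hours. Values below 10 were considered active.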 Unmarked numbers belong to inactive results. Activity calls are given as the source filed them.

Columns and labels:
Test in all cases: NCI-60 one-dose screen, 48 h (100 = growth as untreated, 0 = no growth, -100 = all killed)
Conditions in all cases: 10 µM unless noted
NCI-H23 lung = tested on: NCI-H23 lung
NCI-H226 lung = tested on: NCI-H226 lung
NCI-H322M lung = tested on: NCI-H322M lung
HOP-62 NSCLC = tested on: HOP-62 NSCLC
NCI-H460 lung = tested on: NCI-H460 lung
NCI-H522 lung = tested on: NCI-H522 lung
A549/ATCC NSCLC = tested on: A549/ATCC NSCLC
786-0 renal = tested on: 786-0 renal
COLO 205 colon = tested on: COLO 205 colon
DU-145 prostate = tested on: DU-145 prostate
K-562 leukemia = tested on: K-562 leukemia
MALME-3M melanoma = tested on: MALME-3M melanoma
MDA-MB-231 breast = tested on: MDA-MB-231 breast
SF-268 CNS = tested on: SF-268 CNS
SF-295 CNS = tested on: SF-295 CNS
SF-539 CNS = tested on: SF-539 CNS
UACC-257 melanoma = tested on: UACC-257 melanoma
M14 melanoma = tested on: M14 melanoma
RXF 393 renal = tested on: RXF 393 renal

Row | Structure (SMILES) | growth (NCI-H23 lung) | growth (NCI-H226 lung) | growth (NCI-H322M lung) | growth (HOP-62 NSCLC) | growth (NCI-H460 lung) | growth (NCI-H522 lung) | growth (A549/ATCC NSCLC) | growth (786-0 renal) | growth (COLO 205 colon) | growth (DU-145 prostate) | growth (K-562 leukemia) | growth (MALME-3M melanoma) | growth (MDA-MB-231 breast) | growth (SF-268 CNS) | growth (SF-295 CNS) | growth (SF-539 CNS) | growth (UACC-257 melanoma) | growth (M14 melanoma) | growth (RXF 393 renal)
1 | Cc1cccc(/C=C/C(=O)Nc2ncc(Cc3cccc(C)c3)s2)c1 | 30.4% | 17.7% | 39.9% | 32.1% | 8.64% (active) | -43.2% (active) | 31.1% | 21.3% | -0.745% (active) | 8.51% (active) | 11.9% | 33.6% | 38.8% | 48.2% | -1.79% (active) | 4.05% (active) | 38.3% | 0.505% (active) | 
2 | Nc1nc(N)c2c(n1)NC(c1ccc(C(F)(F)F)cc1)CC(c1ccc(Nc3nc(NCCO)nc(N4CCOCC4)n3)cc1)=N2 (configuration not stated) | 72.8% | 70.2% | 95.6% | 47.1% | 48.3% | 52.5% | 74.4% | 62.7% | 71.1% | 79.2% | 17.9% |  | 80.8% | 63.6% | 73.2% | 75.3% | 80.2% | 71.7% | 67.9%
3 | O=C(CN1CCN(c2cc(=O)n(-c3ccccc3)c3ccccc23)CC1)Nc1ccc(F)cc1 | 57.5% | 63.6% | 83.6% | 83% | 71.1% | 66.1% | 74.7% | 81.9% | 85.3% | 68.5% | 37.3% |  | 63% | 69.2% | 71.8% | 76.6% | 49.7% | 75.7% | 71.9%
4 | Cc1nn(-c2ccccc2)c2ncnc(N/N=C/c3ccccc3)c12 | 97.3% | 78.3% | 95% | 116% | 95.6% | 85.8% | 92.4% | 84.6% | 104% | 91.2% | 78.5% |  | 109% | 91.7% | 108% | 103% | 113% | 103% | 91.3%
5 | COc1cc2nc(Cl)nc(Nc3cccc(C4=Nc5c(N)nc(N)nc5NC(c5ccc6c(c5)OCO6)C4)c3)c2cc1OC (configuration not stated) | 78.7% | 85.3% | 83.4% | 40.7% | 55.5% | 74.1% | 86.1% | 61.8% | 89.1% | 81.4% | 4.53% (active) |  | 79.9% | 75.6% | 37.7% | 86.5% | 105% | 89.7% | 56.1%
6 | C#CCOC(=O)[C@@H]1CCCN1CC#C | 96.7% | 81.2% | 106% | 101% | 87.8% | 96.6% | 80.3% | 87.8% | 88% | 92% | 76.8% |  | 84.6% | 76.9% | 102% | 90.2% | 97.3% | 98.4% | 81.7%
7 | NC(N)=Nc1ccc(Oc2cccc(Nc3ccc(Cl)c(C(F)(F)F)c3)c2)cc1 | 47.4% | 53.3% | 61.9% | 13.4% | 2.61% (active) | 49% | 57.4% | 53% | -4.28% (active) | 47.8% | 5.61% (active) |  | 6.88% (active) | 32.8% | 4.34% (active) | 80.9% | 27.6% | 41.1% | 50%
8 | Cc1nn(-c2ccccc2)c2ncnc(N/N=C/c3cccc(O)c3)c12 | 61.3% | 80.5% | 73.1% | 44.3% | 15.7% | 25.4% | 57.7% | 66.7% | 57.1% | 67.9% | 13.4% |  | 70.8% | 55.9% | 46.5% | 50.4% | 62.8% | 28.6% | 16.6%
9 | NC(N)=Nc1ccc(Oc2cccc(Oc3ccc(Cl)c(C(F)(F)F)c3)c2)cn1 | -83.5% (active) | -73.4% (active) | -6.46% (active) | -56% (active) | -78.8% (active) | -67.9% (active) | -67.1% (active) | -82% (active) | -68.2% (active) | -91.9% (active) | -54.7% (active) |  | -82.9% (active) | 64.9% | -93.5% (active) | -79.7% (active) | -56% (active) | -84.3% (active) | 7.96% (active)
10 | CCCCCc1ccc(S(=O)(=O)Nc2cccc(-c3csc(NC(=O)CCCCCN4CCN(C)CC4)n3)c2)cc1 | 75.7% | 88.2% | 84.1% | 79.4% | -29.6% (active) | 64.3% | 54.4% | 44.4% | -34.3% (active) | 63.5% | -35.7% (active) | -67.4% (active) | 42.9% | 67.5% | 85.8% | 63% | 0.162% (active) |  | 
11 | NS(=O)(=O)c1ccc(-n2cc(-c3cccc(NC(=O)c4ccc(N5CCOCC5)c(C(F)(F)F)c4)c3)nn2)cc1 | 26.3% | 15.5% | 26% | 11.8% | 50.7% | 39.9% | 53.5% | 33.6% | 50.7% | 41.1% | 19.3% | 43.8% | 52% | 68.9% | 32.6% | 42.7% | 82.5% | 45.3% | 
12 | C[C@@H]1C[C@H]2C(=O)O[C@@H](C)C(NC(=O)[C@H](Cc3cc(F)cc(F)c3)NC(=O)Nc3ccc(C4CC4)cc3F)C(=O)N3CCC[C@H]3C(=O)N3CCCC[C@H]3C(=O)N[C@@H](CO)C(=O)N2C1 (some centres not stated) | 34% | -5.28% (active) | 48.3% | 33.3% | 14.4% | 13.2% | 25.7% | 40.4% | -38.3% (active) | 25.6% | 18.6% | 36.9% | 33.9% | 31.4% | 11.4% | 35.4% | 11.5% | 27.4% | 
13 | Cc1ccc(C2=NN(C)C(=O)C3(CCCC3)C2)cc1 | 106% | 105% | 103% | 114% | 112% | 103% | 99.5% | 103% | 115% | 107% | 107% |  | 104% | 98.1% | 101% | 103% | 100% | 108% | 124%
14 | CC(=O)N(C)C1CCc2c(sc(NC(=O)c3ccc(C(C)(C)C)cc3)c2C(N)=O)C1 (configuration not stated) | 85.3% | 47.3% | 78.7% | 34.7% | 10.8% | 70.4% | 39.8% | 90.9% | 103% | 58.9% | 62.3% |  | 75.5% | 99% | 43.8% | 79.7% | 86.9% | 75.5% | 96.2%
15 | Cc1nn(-c2ccccc2)c2ncnc(N/N=C/c3ccccc3O)c12 | 14.3% | 14.8% | 14.1% | 10.2% | 6.19% (active) | 23.1% | 11.7% | 11% | 10.5% | 21% | 15% |  | 29.7% | 8.32% (active) | 7.98% (active) | -1.39% (active) | 9.8% (active) | 0.329% (active) | -20.4% (active)
16 | COc1cc2nc(Cl)nc(Nc3cccc(C4=Nc5c(N)nc(N)nc5NC(c5ccc(Cl)cc5)C4)c3)c2cc1OC (configuration not stated) | 87.8% | 90.4% | 86.3% | 18% | 2.91% (active) | 34.6% | 37.2% | -52.1% (active) | 21.5% | 87.7% | -22% (active) |  | 72.9% | 84.2% | -23.9% (active) | 89.3% | 87.3% | 52.2% | 73.6%
